Rows were chosen to be rich in hits. Some 0.95% of all compounds tested hit in one or more screens of this group.
Cdc25B block = inhibitors of human Cdc25B phosphatase. inhibition, %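 (compounds tested at 10 µM final in the well)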. recombinant Cdc25B, OMFP fluorescence Ex485/Em525. 65,000 compounds, 0.1% hits. P30305; in the data active means inhibition above about 50%
SK-BR-3 tox 24h = SK-BR-3 proliferation inhibitors | 41,000 compounds, 0.47% hits | viability, % at 10 µM | SK-BR-3 viability, CellTiter-Glo ATP luminescence, 24 h; active compounds read low | AID 847;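 active means viability at or below the median of all test compounds minus 3 SD, in both replicates if run twice, cut at about 45% in these data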;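 further: 100% = median untreated cell wells and 0% = median positive control drug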
WNV NS2B-NS3 inh = inhibitors of West Nile virus NS2B-NS3 protease; 65,000 compounds, 0.18% hits; WNV NS2B-NS3 protease, fluorogenic substrate Ex360/Em465; active compounds read low; AID 577; P06935; z-score (test concentration not listed); in the data active means z-score below about -3
ROCK2 inh = blocks human Rho kinase 2 activity; inhibition, % at 6 µM; 60,000 compounds, 0.35% hits; purified ROCK2, Kinase-Glo ATP depletion luminescence;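 active means inhibition above the screen-wide mean inhibition plus 3 SD, cut at about 18% in these data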;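 further: plate controls were DMSO wells for no effect and Y-27632 control wells after no-enzyme background subtraction for full effect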
PKA kinase inh = inhibitors of human protein kinase A; P17612; PKA Kemptide phosphorylation, Kinase-Glo ATP luminescence; inhibition, % at 6 µM; 65,000 compounds, 0.1% hits; AID 524;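 active means inhibition above the screen-wide mean inhibition plus 3 SD, cut at about 21% in these data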
MKP-1 inh = blocks human MKP-1 phosphatase activity | 65,000 compounds, 0.15% hits | inhibition, %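 (compounds tested at a single concentration somewhere between 10 and 100 µM)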 | P28562 | recombinant MKP-1, OMFP hydrolysis fluorescence;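 active means inhibition above about 50%, limit read from the data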;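 further: 0% = DMSO max control wells and 100% = wells with enzyme stopped by NaOH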
Target sequence (P28562 whole entry, looked up): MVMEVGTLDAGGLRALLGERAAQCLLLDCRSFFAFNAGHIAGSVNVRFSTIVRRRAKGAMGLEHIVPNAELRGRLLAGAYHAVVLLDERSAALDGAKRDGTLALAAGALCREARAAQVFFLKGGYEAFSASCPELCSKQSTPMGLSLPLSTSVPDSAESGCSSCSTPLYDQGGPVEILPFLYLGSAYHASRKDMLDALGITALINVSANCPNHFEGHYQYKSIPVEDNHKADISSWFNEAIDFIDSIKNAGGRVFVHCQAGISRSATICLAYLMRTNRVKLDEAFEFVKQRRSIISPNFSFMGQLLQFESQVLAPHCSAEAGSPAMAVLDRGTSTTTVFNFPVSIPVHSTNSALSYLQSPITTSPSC
Redox 05 DTT = counter-screen for Cdc25B probes: redox cycling H2O2 in 0.5 mM DTT; shares compounds with Cdc25B block; cell-free redox cycling H2O2 generation; EC50, µM; 30 compounds, 50% hits; in the data active means EC50 below about 30 µM
Redox H2O2 1DTT = redox cycling H2O2 generation, Cdc25B counter-screen | EC50, µM | AID 683 | 30 tested, under 10 active | cell-free redox cycling H2O2 generation, 1 mM DTT | shares compounds with Cdc25B block; in the data active means EC50 below about 50 µM
Redox H2O2 = generates H2O2 by redox cycling in DTT. shares compounds with MKP-1 inh. 60 tested, under 10 active. Redox cycling H2O2 generation, phenol red/HRP. EC50, µM; call rule not given here
The depositor's hits bear a star; / = no result shown.

SMILES	Cdc25B block	SK-BR-3 tox 24h	WNV NS2B-NS3 inh	ROCK2 inh	PKA kinase inh	MKP-1 inh	others
CCn1c(=O)n(CC(=O)N2CCC3(CC2)OCCO3)c(=O)c2ccccc21	53.4*	90.1	-0.33	3.5	0.7	0.7
Cc1c2ccncc2c(C)c2c1[nH]c1ccccc12	23.1	96.6	0.82	45.8*	45.7*	-29.2
COP(=O)(OC)C(O)C(Cl)(Cl)Cl (centres undefined)	-15.3	98.6	-3.44*	3.3	0.5	-9.8
O=c1c(C=NCCN2CCNCC2)c(O)n(C2CCCCC2)c(=O)n1C1CCCCC1	-5.2	61.6	0.59	1.6	4.2	-20.6
O/N=C1/C(=C\c2ccccc2)N2CCC1CC2	8.1	90.8	-0.13	9.6	9.6	25.3
CCCCCCN=C(C)c1c(O)n(CCCC)c(=O)[nH]c1=O	1.8	86.4	0.59	0.0	1.9	2.8
N=C(N)c1c(O)n(C2CCCCC2)c(=O)n(C2CCCCC2)c1=O	3.6	2.8*	-0.41	8.0	8.0	12.5
CCN1CCN(Cc2nnnn2C(C)(C)C)CC1	-3.4	90.4	1.13	20.8*	66.2*	-17.0
Nc1c(C(=O)NCCc2ccccc2)c2nc3ccccc3nc2n1CCN1CCOCC1	-53.7	2.9*	1.82	-7.7	-10.2	32.2
CSc1ccc(C(=O)C(C)(C)N2CCOCC2)cc1	-5.2	99.7	0.52	0.9	-2.7	3.8
C=CCn1c(O)c(C(C)=NCc2cc(OC)cc(OC)c2)c(=O)[nH]c1=O	7.3	38.0*	0.03	1.4	6.5	15.1
COc1ccccc1N1C(=O)NC(=O)C2(Cc3cc(C)ccc3N(C)C2)C1=O (centres undefined)	6.7	132.8	0.44	-1.1	-2.9	0.2
CCNCC1(c2ccc(OC)c(OC)c2)CCCC1	1.2	92.5	-4.84*	1.0	4.0	-23.7
CCCS(=O)(=O)N1CCCC(C(=O)N2CCC3(CC2)OCCO3)C1 (centres undefined)	11.1	/	-0.51	4.1	-1.0	-1.9
C[N+]1(C)CCN(c2ccccc2)CC1	-6.1	97.2	-0.18	-10.7	-11.7	-4.4
CCN(CC)C(=O)c1ccc(NC(=O)Cn2nc(C)c3ccccc3c2=O)cc1	71.2*	89.9	1.58	/	-0.7	-0.3
COc1ccc(N2CCN(C(CNC(=O)Oc3ccccc3)c3cccnc3)CC2)cc1 (centres undefined)	11.6	86.5	-7.25*	0.5	11.1	8.6
C1=C(c2c[nH]c3ccccc23)CCNC1	6.4	/	0.17	27.8*	20.8*	-2.7
Cn1ncnc2c(=O)n(C)c(=O)nc1-2	101.8*	5.5*	-0.47	66.7*	0.7	100.7*	Redox 05 DTT=1.17*;Redox H2O2 1DTT=3.16*;Redox H2O2=10.7*
COc1ccc(CCNC(=O)c2c(N)n(CCN3CCOCC3)c3nc4ccccc4nc23)cc1	-12.3	120.1	-0.13	-1.3	-0.5	11.4
c1ccc2c3c([nH]c2c1)CNCC3	3.0	106.6	-0.98	-10.9	-12.5	-3.2
CCC(=NCc1ccc2c(c1)OCO2)c1c(O)n(C2CCCCC2)c(=O)[nH]c1=O	1.8	112.3	-1.2	6.7	2.2	0.2
C=CCn1c(O)c(C(C)=NCc2cccnc2)c(=O)[nH]c1=O	-7.4	91.8	-1.08	12.2	8.5	-22.2
CCN(CC)C(=O)c1ccc(NC(=O)CSc2nnnn2-c2cc(OC)ccc2OC)cc1	5.2	82.7	0.4	7.3	16.1	8.9
c1ccc2c(c1)[nH]c1cnccc12	-7.3	94.8	0.17	24.2*	-2.4	-11.6
CCN1CCN(Cc2ccc(C)cc2)CC1	7.2	/	-0.19	3.1	-0.4	5.0
